Source: ChEMBL document CHEMBL2218924, “A broad activity screen in support of a chemogenomic map for kinase signalling research and drug discovery” (Biochem J, 2013)

Legend:
[1] = molecular target: T1, Ephrin type-B receptor 1 (Homo sapiens) (UniProt P54762); conditions: at 10 µM
T1 sequence (whole entry): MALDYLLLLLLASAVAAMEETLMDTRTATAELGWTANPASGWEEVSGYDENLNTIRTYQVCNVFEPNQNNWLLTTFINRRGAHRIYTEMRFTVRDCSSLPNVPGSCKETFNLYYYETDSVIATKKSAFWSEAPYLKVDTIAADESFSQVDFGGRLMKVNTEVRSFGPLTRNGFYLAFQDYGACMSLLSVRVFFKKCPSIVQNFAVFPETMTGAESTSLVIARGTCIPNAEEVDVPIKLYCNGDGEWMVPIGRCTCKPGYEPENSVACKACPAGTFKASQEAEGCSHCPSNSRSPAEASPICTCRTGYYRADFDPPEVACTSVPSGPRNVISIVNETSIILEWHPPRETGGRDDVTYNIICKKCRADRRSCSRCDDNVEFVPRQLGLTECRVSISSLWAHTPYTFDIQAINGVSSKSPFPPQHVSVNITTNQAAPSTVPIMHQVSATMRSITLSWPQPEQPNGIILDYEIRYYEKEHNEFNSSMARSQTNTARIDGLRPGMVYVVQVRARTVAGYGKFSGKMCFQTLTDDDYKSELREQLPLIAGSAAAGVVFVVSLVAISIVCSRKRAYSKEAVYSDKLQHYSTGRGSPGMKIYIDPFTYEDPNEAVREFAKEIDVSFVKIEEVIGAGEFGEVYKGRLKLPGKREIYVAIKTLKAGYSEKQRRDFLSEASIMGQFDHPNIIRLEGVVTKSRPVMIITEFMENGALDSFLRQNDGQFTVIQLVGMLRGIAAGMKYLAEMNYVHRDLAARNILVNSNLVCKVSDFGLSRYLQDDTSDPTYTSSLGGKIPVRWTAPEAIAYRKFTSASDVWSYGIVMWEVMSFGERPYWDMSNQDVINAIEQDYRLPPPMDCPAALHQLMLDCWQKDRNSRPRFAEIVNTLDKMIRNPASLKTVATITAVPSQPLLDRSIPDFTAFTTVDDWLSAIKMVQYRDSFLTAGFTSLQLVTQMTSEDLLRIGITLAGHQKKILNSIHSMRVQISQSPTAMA

[2] = molecular target: T2, Ephrin type-B receptor 2 (Homo sapiens) (UniProt P29323); conditions: at 1 µM
T2 sequence (whole entry): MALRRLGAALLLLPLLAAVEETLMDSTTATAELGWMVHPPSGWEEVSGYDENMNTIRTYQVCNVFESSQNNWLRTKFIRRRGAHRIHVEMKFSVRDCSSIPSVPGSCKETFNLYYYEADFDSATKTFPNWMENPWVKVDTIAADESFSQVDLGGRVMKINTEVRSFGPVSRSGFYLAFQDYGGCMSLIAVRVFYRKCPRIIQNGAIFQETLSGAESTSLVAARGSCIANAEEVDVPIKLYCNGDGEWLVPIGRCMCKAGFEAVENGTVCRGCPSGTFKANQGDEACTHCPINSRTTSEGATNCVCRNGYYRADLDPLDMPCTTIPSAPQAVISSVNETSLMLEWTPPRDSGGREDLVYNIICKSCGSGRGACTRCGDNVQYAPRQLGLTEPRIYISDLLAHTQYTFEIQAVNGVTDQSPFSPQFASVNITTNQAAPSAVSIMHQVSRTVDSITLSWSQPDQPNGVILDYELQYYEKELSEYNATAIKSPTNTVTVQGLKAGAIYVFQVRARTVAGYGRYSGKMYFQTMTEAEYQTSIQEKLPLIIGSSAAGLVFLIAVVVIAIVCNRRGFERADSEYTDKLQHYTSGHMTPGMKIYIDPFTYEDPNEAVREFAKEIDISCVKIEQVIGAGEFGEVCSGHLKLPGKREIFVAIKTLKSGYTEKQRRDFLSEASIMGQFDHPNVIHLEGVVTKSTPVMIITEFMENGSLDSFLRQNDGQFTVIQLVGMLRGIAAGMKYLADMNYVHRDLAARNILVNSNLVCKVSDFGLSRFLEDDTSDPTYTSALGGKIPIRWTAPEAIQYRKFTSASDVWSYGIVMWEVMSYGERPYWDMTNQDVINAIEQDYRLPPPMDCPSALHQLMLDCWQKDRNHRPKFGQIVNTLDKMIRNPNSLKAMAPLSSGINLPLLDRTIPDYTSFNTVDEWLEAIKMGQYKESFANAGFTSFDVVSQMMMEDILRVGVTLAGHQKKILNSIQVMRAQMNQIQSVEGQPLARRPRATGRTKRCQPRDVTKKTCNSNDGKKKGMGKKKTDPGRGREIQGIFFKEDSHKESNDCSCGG

[3] = molecular target: T2, Ephrin type-B receptor 2 (Homo sapiens); conditions: at 10 µM
[4] = molecular target: T3, Ephrin type-B receptor 3 (Homo sapiens) (UniProt P54753); conditions: at 1 µM
T3 sequence (whole entry): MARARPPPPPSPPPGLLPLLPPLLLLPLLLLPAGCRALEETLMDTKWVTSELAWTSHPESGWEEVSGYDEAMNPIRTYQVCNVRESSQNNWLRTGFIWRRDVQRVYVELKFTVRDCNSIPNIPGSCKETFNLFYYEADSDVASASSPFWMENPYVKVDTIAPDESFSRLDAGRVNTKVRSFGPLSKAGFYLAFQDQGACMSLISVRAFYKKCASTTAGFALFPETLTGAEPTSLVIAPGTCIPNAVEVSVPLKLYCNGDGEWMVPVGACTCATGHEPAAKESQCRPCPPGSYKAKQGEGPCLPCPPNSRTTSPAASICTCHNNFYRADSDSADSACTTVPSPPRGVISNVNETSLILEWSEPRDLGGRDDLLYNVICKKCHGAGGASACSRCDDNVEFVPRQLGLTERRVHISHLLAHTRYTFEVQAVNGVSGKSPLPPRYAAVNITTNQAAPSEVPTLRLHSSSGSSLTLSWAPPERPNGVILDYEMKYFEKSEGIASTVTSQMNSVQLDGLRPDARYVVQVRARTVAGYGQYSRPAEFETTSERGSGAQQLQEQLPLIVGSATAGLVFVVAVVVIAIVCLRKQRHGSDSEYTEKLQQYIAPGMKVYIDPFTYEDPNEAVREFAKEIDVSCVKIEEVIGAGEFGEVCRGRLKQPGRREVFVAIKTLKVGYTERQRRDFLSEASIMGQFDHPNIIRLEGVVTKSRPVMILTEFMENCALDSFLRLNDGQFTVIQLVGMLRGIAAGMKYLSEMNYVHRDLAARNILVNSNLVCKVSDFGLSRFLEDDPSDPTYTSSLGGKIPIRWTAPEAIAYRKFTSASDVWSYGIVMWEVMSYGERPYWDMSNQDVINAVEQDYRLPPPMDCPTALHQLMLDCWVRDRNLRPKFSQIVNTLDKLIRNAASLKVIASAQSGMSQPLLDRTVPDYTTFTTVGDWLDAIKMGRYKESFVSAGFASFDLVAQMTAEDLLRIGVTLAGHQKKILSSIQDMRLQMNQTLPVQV

[5] = molecular target: T3, Ephrin type-B receptor 3 (Homo sapiens); conditions: at 10 µM
[6] = molecular target: T4, Ephrin type-B receptor 4 (Homo sapiens) (UniProt P54760); conditions: at 1 µM
T4 sequence (whole entry): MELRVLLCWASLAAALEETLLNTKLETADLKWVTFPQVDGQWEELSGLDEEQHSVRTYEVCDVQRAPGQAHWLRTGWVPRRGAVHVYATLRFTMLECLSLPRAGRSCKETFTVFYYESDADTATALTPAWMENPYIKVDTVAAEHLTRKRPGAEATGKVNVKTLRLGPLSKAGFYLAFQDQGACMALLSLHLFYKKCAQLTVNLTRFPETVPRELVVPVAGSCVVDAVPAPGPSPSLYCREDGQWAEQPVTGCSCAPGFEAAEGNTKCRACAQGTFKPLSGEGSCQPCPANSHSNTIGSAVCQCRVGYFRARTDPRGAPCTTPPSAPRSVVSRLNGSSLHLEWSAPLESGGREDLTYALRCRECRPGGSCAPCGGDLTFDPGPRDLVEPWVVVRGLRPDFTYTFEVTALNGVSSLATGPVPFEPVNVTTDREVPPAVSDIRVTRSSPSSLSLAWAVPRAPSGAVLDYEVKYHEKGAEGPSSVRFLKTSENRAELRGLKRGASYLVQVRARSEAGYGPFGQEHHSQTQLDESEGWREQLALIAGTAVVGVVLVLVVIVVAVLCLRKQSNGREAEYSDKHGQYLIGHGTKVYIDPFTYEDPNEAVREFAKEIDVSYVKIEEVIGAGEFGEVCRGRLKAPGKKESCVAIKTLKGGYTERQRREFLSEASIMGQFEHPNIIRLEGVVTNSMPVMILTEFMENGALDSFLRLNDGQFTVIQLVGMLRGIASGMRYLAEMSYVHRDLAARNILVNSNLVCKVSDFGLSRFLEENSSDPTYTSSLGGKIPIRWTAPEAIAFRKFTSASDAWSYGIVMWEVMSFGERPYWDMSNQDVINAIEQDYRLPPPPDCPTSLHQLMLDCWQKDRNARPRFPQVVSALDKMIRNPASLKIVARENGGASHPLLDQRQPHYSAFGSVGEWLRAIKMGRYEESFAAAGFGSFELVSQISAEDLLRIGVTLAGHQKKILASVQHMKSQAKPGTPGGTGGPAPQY

[7] = molecular target: T4, Ephrin type-B receptor 4 (Homo sapiens); conditions: at 10 µM
[8] = molecular target: Receptor tyrosine-protein kinase erbB-4 (Homo sapiens) (UniProt Q15303); conditions: at 1 µM
[9] = molecular target: Receptor tyrosine-protein kinase erbB-4 (Homo sapiens) (UniProt Q15303); conditions: at 10 µM
[10] = molecular target: Focal adhesion kinase 1 (Homo sapiens) (UniProt Q05397); conditions: at 1 µM
Focal adhesion kinase 1 (Homo sapiens), sequence (Q05397 2-1052 limits assumed): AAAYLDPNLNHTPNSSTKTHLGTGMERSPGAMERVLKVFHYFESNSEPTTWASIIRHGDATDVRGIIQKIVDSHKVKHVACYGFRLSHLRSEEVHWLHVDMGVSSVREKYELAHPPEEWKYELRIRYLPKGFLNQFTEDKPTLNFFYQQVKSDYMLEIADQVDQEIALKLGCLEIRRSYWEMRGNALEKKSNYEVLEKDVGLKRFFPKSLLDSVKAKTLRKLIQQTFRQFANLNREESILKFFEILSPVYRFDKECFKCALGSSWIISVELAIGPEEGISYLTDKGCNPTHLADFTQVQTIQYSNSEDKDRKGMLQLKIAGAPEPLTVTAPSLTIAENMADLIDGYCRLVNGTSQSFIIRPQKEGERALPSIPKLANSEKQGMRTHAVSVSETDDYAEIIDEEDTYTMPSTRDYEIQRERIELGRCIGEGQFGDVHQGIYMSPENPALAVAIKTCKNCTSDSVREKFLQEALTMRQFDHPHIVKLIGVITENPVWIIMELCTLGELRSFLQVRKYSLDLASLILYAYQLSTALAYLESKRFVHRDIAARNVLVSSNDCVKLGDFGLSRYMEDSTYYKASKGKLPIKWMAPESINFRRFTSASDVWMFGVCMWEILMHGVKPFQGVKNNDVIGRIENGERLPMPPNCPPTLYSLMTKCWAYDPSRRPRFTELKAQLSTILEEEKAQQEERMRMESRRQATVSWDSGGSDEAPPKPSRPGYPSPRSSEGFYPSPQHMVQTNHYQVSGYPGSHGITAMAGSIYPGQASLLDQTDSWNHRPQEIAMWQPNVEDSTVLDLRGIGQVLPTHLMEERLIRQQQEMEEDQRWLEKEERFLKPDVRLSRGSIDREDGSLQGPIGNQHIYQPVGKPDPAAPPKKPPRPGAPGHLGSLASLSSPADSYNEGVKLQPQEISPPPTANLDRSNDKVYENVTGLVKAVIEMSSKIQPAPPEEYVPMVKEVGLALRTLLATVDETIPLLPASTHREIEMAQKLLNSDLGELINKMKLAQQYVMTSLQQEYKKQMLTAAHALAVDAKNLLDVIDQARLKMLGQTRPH

Receptor tyrosine-protein kinase erbB-4 (Homo sapiens), sequence (Q15303 whole entry): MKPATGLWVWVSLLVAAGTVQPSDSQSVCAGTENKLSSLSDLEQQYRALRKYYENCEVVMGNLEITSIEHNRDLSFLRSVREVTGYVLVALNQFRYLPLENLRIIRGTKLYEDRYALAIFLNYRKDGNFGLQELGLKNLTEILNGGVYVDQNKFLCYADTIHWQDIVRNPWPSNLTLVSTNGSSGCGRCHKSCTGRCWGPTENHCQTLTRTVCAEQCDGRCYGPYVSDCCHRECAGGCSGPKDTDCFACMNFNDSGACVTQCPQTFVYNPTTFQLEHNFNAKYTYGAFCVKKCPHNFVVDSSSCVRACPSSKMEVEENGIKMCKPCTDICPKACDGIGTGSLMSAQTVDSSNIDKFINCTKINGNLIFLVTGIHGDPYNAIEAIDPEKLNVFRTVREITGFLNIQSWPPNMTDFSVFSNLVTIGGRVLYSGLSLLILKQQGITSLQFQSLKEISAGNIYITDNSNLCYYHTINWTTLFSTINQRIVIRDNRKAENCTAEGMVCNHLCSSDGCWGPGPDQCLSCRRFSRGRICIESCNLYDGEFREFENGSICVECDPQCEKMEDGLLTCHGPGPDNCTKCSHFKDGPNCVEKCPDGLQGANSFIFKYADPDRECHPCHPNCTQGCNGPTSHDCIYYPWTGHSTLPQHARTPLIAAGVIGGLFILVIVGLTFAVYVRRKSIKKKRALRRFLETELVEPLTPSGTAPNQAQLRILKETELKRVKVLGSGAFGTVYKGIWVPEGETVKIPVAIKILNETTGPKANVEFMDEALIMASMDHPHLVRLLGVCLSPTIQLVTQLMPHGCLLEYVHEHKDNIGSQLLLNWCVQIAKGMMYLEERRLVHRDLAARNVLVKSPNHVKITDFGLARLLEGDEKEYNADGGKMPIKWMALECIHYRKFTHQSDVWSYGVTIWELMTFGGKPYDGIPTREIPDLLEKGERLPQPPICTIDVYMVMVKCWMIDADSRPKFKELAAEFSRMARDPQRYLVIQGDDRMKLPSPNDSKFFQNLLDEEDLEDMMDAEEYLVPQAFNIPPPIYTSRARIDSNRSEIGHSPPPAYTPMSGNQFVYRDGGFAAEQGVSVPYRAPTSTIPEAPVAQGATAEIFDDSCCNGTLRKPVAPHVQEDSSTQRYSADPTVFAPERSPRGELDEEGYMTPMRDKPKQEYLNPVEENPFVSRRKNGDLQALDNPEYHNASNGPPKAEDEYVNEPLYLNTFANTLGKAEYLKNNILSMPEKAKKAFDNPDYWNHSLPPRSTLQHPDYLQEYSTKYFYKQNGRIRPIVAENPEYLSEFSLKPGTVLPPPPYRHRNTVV

## O=C(Nc1cccc(Nc2cc(Nc3cccc(C(F)(F)F)c3)ncn2)c1)C1CC1
[1]
  residual activity: 69%
[2]
  residual activity: 101%
[3]
  residual activity: 99%
[4]
  residual activity: 90% (inactive)
[5]
  residual activity: 100%
[6]
  residual activity: 97%
[7]
  residual activity: 82%
[8]
  residual activity: 71%
[9]
  residual activity: 88%
[10]
  residual activity: 130%
